Pf growth 96h: inhibits malaria parasite growth, 96 h | actives 6.9% (n = 320,000) | P. falciparum luciferase reporter growth, 96 h | Potency, µM (titrated, usually from 28.7 µM), for the others: top-dose activity change, negative = inhibition, usual class: inhibitors; note: % is set by controls: 0 for no effect and ±100 for the full control effect
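Cell-based qHTS: luciferase-tagged P. falciparum in erythrocytes (2% hematocrit, 0.05% parasitemia final) incubated with compounds for 96 hours, 37 C, 5% CO2; luciferase detection reagent then added and luminescence measured.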
SARS PLP yeast: SARS-CoV PLP inhibition in yeast | S. cerevisiae expressing SARS-CoV PLpro, growth rescue | Potency, µM (top dose mostly 32.9 µM), for the others: top-dose activity, positive = growth rescue, most hits filed as activators | actives 0.19% (n = 330,000) | AID 485353; calls by dose curve; note: 0% is about no effect; nearly all actives have a fitted effect of over 55% in size
AMA1 RON2 block: inhibitors of Plasmodium falciparum AMA1-RON2 interaction; Potency, µM (top dose mostly 58.2 µM), inactives show at the highest dose activity change, negative = inhibition, usual class: inhibitors; actives 0.2% (n = 360,000); AlphaScreen AMA1-biotinylated RON2 peptide binding;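 note: 0% = vehicle wells and -100% = peptide control; nearly all actives have a fitted effect of over 45% in size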
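AMA1 (3D7) with his tag at 25 nM final met compounds first, then biotinylated RON2 peptide at 25 nM; detection used donor plus acceptor beads, 10 µg/mL apiece, read by AlphaScreen after 30 min at room temperature.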
Pf growth 48h: inhibits P. falciparum growth in the first generation, 48 h; P. falciparum luciferase growth in erythrocytes, 48 h; Potency, µM (doses to about 28.7 µM), inactives show at the top dose activity change, negative = inhibition, usual class: inhibitors; actives 5.9% (n = 310,000); note: % is set by controls: 0 for no effect and ±100 for the full control effect
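Read-out is firefly luciferase luminescence from an integrated reporter in P. falciparum, so falling signal marks reduced parasite growth. Infected erythrocytes were at 2% hematocrit and 0.1% parasitemia (final) in Albumax-supplemented RPMI 1640.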
Active calls of the source: *; ? = inconclusive; . = no result shown; [ ] = dose if it differs, or a comment. Rows were chosen to be rich in hits. Some 9.4% of all compounds tested hit in one or more screens of this group. Unless noted, calls come from the whole dose curve; as a rule, active = well fitted curve in the direction sought with a large enough effect; inconclusive = small, poorly fitted or top-dose-only effect, or another doubt; inactive = no such curve, though single readings can be large; an effect the other way counts as inactive or inconclusive. Potency is the fitted concentration of half-maximal effect.

SMILES | Pf growth 96h | SARS PLP yeast | AMA1 RON2 block | Pf growth 48h
COc1ccc(N2CCN(CCCNC(=O)C(=O)c3c(C)[nH]c4ccccc34)CC2)cc1 | ? | 1% | ? | 5.2µM*
Cc1cc(O)c(N)c(C)c1Cl | ? | -2% | -6% | 3.3µM*
O=C(Nc1ccccc1Oc1cccnc1)C1CCCN(Cc2ccccc2O)C1 (stereo not given) | 0% | 4% | 1% | 13µM*
CCCCn1c(-c2ccc(C(C)(C)C)cc2)nc2cc3[nH]c(=O)c(C(C)C)nc3cc21 | 4.7µM* | -12% | 45% | ?
CCCCn1c(CN2CCN(C(=O)c3ccco3)CC2)nc2c1c(=O)n(C)c(=O)n2C | 13µM* | -21% | -4% | ?
CSc1ccc(-c2c(C#N)c(N)nc3c2CCCC3)cc1 | 2.6µM* | -5% | 5% | 9%
CC(C)C[C@H]1C(=O)N2CCCC2[C@]2(O)O[C@](NC(=O)[C@@H]3C=C4c5cccc6[nH]cc(c56)CC4N(C)C3)(C(C)C)C(=O)N12 (stereo not given in full) | 2.3µM* | -2% | 1% | 2.6µM*
CC(=O)N1CCCN(Cc2cn(-c3ccc(C)cc3)nc2-c2ccc(F)cc2)CC1 | 6% | -1% | 8% | ?
COc1ccc(Cn2c(=O)[nH]c3cc(C(=O)N4CCN(c5ccccc5F)CC4)ccc3c2=O)cc1 | 12µM* | -2% | 5% | 12µM*
Cn1cc(CN2CCN(Cc3cccnc3)CC2)c(-c2ccc3c(c2)OCCO3)n1 | ? | 0% | 13% | -14%
CC1Nc2ncnc(N3CCN(c4ccccc4)CC3)c2N(Cc2ccc(Br)cc2)C1=O (stereo not given) | ? | -9% | -20% | 13µM*
Cc1c(N=Cc2c(O)n(Cc3ccc(F)cc3)c(=O)[nH]c2=O)c(=O)n(-c2ccccc2)n1C | ? | 11% | 14% | .
c1ccc(-n2ncc3c2ncn2nnnc32)cc1 | ? | 8% | 14% | .
Cc1ccc2c(c1)N(S(=O)(=O)c1ccc(CN3C(=O)c4cccnc4C3=O)s1)CCO2 | 4.1µM* | -8% | 49% | 25%
CCNC(=S)N1CCc2cc(OC)c(OC)cc2C1COc1ccc(OC)cc1 (stereo not given) | ? | 0% | 0% | ?
CCCCP(=O)(CCCC)Cc1ccccc1O | ? | 3% | 14% | 15µM*
COc1ccc(-c2cncnc2-c2ccc(OC)cc2O)cc1 | ? | -2% | -3% | ?
Cc1ccc(C)c(OCCCCCn2ccnc2)c1 | 12µM* | -1% | -6% | 15µM*
O=C1CCCCC1Nc1ccc(Cl)cc1 (stereo not given) | . | . | 2% | .
Cc1ccc(C)c(Oc2coc3cc(O)ccc3c2=O)c1 | -15% | -13% | 6% | 6%
COc1ccc(C(CCN2CCOCC2)c2c(OC)cc(OC)c3c(C)cc(=O)oc23)cc1 (stereo not given) | ? | -3% | -5% | ?
Cc1onc(-c2ccccc2Cl)c1C(=O)N1C=CC(C(F)(F)F)=NCC1 | 15% | 29% | 1% | -3%
COc1ccc(Nc2nc(N)c([N+](=O)[O-])c(NCCO)n2)cc1 | -27% | -3% | -2% | -25%
COc1ccccc1CN(C)C(=O)C(c1ccccc1)c1ccccc1 | ? | -5% | -5% | ?
CN(C)c1cccc(NC(=O)c2ccco2)c1 | 86% | -4% | -4% | -11%
SMILES | Pf growth 96h | SARS PLP yeast | AMA1 RON2 block | Pf growth 48h
COCCC(=O)NC12CC3CC(CC(C3)C1)C2 | . | 0% | -10% | 3%
O=S(=O)(c1ccc(OCC(O)CN2CCC(Cc3ccccc3)CC2)cc1)N1CCOCC1 (stereo not given) | ? | 1% | 0% | 12µM*
CCOc1ccccc1NC(=O)C1=C(C)NC(=O)NC1c1cccs1 (stereo not given) | ? | 6% | 4% | ?
CCc1ccc(CCC(=O)Nc2ccc(C)cc2C)o1 | 16% | 1% | -3% | 9%
CCOC(=O)c1cc(CC)sc1NC(=O)C1CC1 | . | -1% | -4% | -17%
CC(C)CC(C(=O)O)C(C)CC(=O)Nc1ccn(-c2ccccc2)n1 (stereo not given) | -25% | ? | 5% | 11%
COc1cccc(CN(C)C(=O)c2cc(-c3ccc(OC)c(OC)c3)nc3ccccc23)c1 | -23% | 2% | 5% | 27%
C(=N\Nc1ccc2nncn2n1)/c1ccccn1 | 9.3µM* | -1% | 74% | -75%
C=CCn1c(=O)c(C(=O)Nc2ccc(C)cn2)c(O)c2ccccc21 | ? | -5% | 23% | 9%
CCOC(=O)c1[nH]c2c(c1-c1ccc(OC)cc1)C(=O)CC(c1ccc(OC)c(OC)c1)C2 (stereo not given) | 8.3µM* | 14% | 0% | ?
COc1ccc(C(CNC(=O)c2ccc(-c3cccc(C(F)(F)F)c3)o2)N2CCOCC2)cc1 (stereo not given) | 1.5µM* | 2% | -21% | 6.6µM*
COc1ccc(C(CC(=O)c2ccc(C)cc2)C(C#N)C#N)cc1OC (stereo not given) | 22% | -9% | -10% | 13µM*
CCOc1ccc(NC(=O)COc2cccc3cccnc23)cc1S(=O)(=O)N1CCCC1 | . | . | 36% | .
O=C(Cn1c(=S)[nH]c2ccccc2c1=O)N1CCN(c2ccc(F)cc2)CC1 | -20% | 0% | -1% | -10%
COc1ccnc(Oc2ccc(F)cc2)c1C(=O)N/C=N/OCc1c(Cl)cccc1Cl | ? | -1% | -12% | 12µM*
COc1ccc(-n2cc(CNCCN3CCOC3=O)c(-c3ccccc3Cl)n2)cc1 | ? | 1% | -9% | -7%
CCn1cnc2cc(NCc3ccc(OC)cc3)ccc21 | 46% | -6% | -1% | .
Cc1c(C(=O)NCc2ccc3c(c2)OCO3)oc2ccccc12 | 14% | -16% | -7% | -15%
CCc1ccc(N(CC(=O)NC2CCCCC2)S(=O)(=O)c2c(C)noc2C)cc1 | 1.9µM* | -1% | 1% | .
CC(=O)[C@@H]1[C@@H](C(=O)c2ccc(C)cc2)[C@]2(C(=O)Nc3ccccc32)[C@H]2C=Cc3cc(F)ccc3N12 | ? | -2% | -4% | ?
CCN1CCN(Cc2ccc(NC(=O)c3ccc(C)c(NC(=O)c4nccnc4N)c3)cc2C(F)(F)F)CC1 | 2.6µM* | 1% | 48% | 5.2µM*
O=c1c2cc(F)ccc2sn1-c1ccc(F)cc1 | 8% | -3% | 9% | 4.1µM*
O=C(Nc1ccccc1)c1cccc(S(=O)(=O)NC2CCCC2)c1 | 12µM* | -1% | 17% | 13%
O=C(O)c1ccc(N2C(=O)/C(=C/C=C/c3ccccc3)SC2=S)cc1 | 33% | 0% | 7% | -62%[1.15 µM]
O=C(c1ccccc1Cl)N(Cc1ccc(Cl)c(Cl)c1)N1C(=O)CCCC1=O | 30% | -1% | -4% | -11%
CCOC(=O)c1c(C)[nH]c(C=Nc2ccc(OC)cc2)c1O | 15µM* | -16% | -4% | -21%
COc1ccc(S(=O)(=O)N2CCCCC2)cc1NC(=S)Nc1cccc(Cl)c1C | ? | 14% | 42% | -7%

Source: PubChem BioAssay
